“And” between values parts separate entries of the source, which are not always exact repeats. Equal entries are not always repeated. Among all 5,500 compounds or so, about 2,000 (36%) were called active. Roughly 18% stayed inconclusive and do not appear here. Rule as the data show it: active = normalized growth mostly below about 0.91 (no sharp cut-off); inconclusive = no clear call, values can overlap the other calls; inactive = mostly above about 0.92. Some of the results follow.
Assay: chemical genetic growth profiling, strain panel (AID 1159580);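 also: tested at 20 µM; growth read once vehicle control cultures reached saturation at 30 °C; 1 = growth at the plate median or of vehicle wells; lower values mean less growth of the strain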
Conditions: S. cerevisiae deletion strains, growth OD

Measured: normalized growth

CCC(C)C(=O)O[C@@H]1C[C@@]2(C)[C@H](c3ccoc3)OC(=O)CC23OC2(C)O[C@]14[C@]1(C)[C@@H](CC(=O)OC)C5(C)CC1(O)[C@](O)(C5OC(=O)C1(C)OC1C)[C@@H](OC(C)=O)[C@]34O2 (some centres undefined)
inactive: locus YAL013W, strain DEP1, hits give low values 1.02 | locus YAL021C, strain ccr4, hits give low values 0.996 | locus YAL026C, strain drs2, hits give low values 0.988 | locus YAL030W, strain snc1, hits give low values 0.991 | locus YBL061C, strain skt5, hits give low values 1 | locus YBR009C, strain hhf1, hits give low values 1.01 | locus YBR021W, strain FUR4, hits give low values 1.03 | locus YBR023C, strain chs3, hits give low values 1.01 | locus YBR171W, strain sec66, hits give low values 0.978 | locus YBR229C, strain ROT2, hits give low values 1.01 | locus YBR231C, strain swc5, hits give low values 0.995 | locus YBR279W, strain paf1, hits give low values 1 | locus YCL011C, strain gbp2, hits give low values 0.983 | locus YCL016C, strain dcc1, hits give low values 1.01 | locus YCL029C, strain bik1, hits give low values 1.02 | locus YCL061C, strain MRC1, hits give low values 1.01 | locus YCL069W, strain vba3, hits give low values 0.98 | locus YCR088W, strain abp1, hits give low values 0.995 | locus YDL005C, strain med2, hits give low values 0.978 | locus YDL035C, strain GPR1, hits give low values 0.963 | locus YDL040C, strain nat1, hits give low values 0.982 | locus YDL074C, strain BRE1, hits give low values 0.994 | locus YDL101C, strain DUN1, hits give low values 1.02 | locus YDL185W, strain tfp1, hits give low values 1.02 | locus YDL192W, strain arf1, hits give low values 0.995 | locus YDR001C, strain nth1, hits give low values 0.997 | locus YDR069C, strain doa4, hits give low values 1.01 | locus YDR101C, strain arx1, hits give low values 1.02 | locus YDR159W, strain sac3, hits give low values 1.02 | locus YDR162C, strain NBP2, hits give low values 0.979 | locus YDR195W, strain ref2 0.969 | locus YDR297W, strain sur2, hits give low values 0.995 | locus YDR318W, strain mcm21, hits give low values 1.02 | locus YDR334W, strain swr1, hits give low values 0.983 | locus YDR335W, strain msn5, hits give low values 0.992 | locus YDR388W, hits give low values 1.02 | locus YDR392W, strain spt3, hits give low values 0.918 | locus YDR502C, strain sam2, hits give low values 1.03 | locus YEL003W, strain gim4, hits give low values 0.993 | locus YEL037C, strain rad23, hits give low values 0.995 | locus YEL061C, strain CIN8 (second series), hits give low values 0.988 | locus YEL061C, strain CIN8, hits give low values 1 | locus YER015W, strain faa2, hits give low values 1 | locus YER016W, strain bim1, hits give low values 0.995 | locus YER110C, hits give low values 1.02 | locus YER111C, strain swi4, hits give low values 0.976 | locus YER155C, strain BEM2 (second series), hits give low values 1 | locus YER155C, strain BEM2, hits give low values 1.01 | locus YER167W, strain BCK2, hits give low values 1 | locus YFR010W, strain ubp6, hits give low values 0.985 | locus YGL078C, strain dbp3, hits give low values 1.05 | locus YGL086W, strain mad1, hits give low values 1.01 | locus YGL167C, strain pmr1, hits give low values 0.995 | locus YGL173C, strain kem1, hits give low values 0.993 | locus YGL227W, strain vid30, hits give low values 0.994 | locus YGL240W, strain doc1, hits give low values 0.977 | locus YGL248W, strain PDE1, hits give low values 1.01 | locus YGL253W, strain hxk2, hits give low values 0.952 | locus YGR078C, strain PAC10, hits give low values 1.02 | locus YGR135W, strain pre9, hits give low values 1.04 | locus YGR229C, strain SMI1, hits give low values 1.03 | locus YGR252W, strain gcn5, hits give low values 1.04 | locus YHR013C, strain ard1, hits give low values 0.984 | locus YHR027C, strain rpn1, hits give low values 0.996 | locus YHR030C, strain SLT2, hits give low values 1.02 and 0.954 | locus YHR079C, strain IRE1 (second series), hits give low values 1.02 | locus YHR079C, strain IRE1, hits give low values 0.962 | locus YHR094C, strain hxt1, hits give low values 1.02 | locus YHR129C, strain ARP1, hits give low values 1 | locus YHR142W, strain chs7, hits give low values 0.984 | locus YHR200W, strain rpn10, hits give low values 1.02 | locus YIL066C, strain RNR3, hits give low values 0.999 | locus YIL073C, strain SPO22, hits give low values 1.04 | locus YIL125W, strain kgd1, hits give low values 1.02 | locus YIR030C, strain dcg1, hits give low values 1.02 | locus YJL092W, strain hpr5, hits give low values 0.986 | locus YJL095W, strain BCK1 (second series), hits give low values 1 | locus YJL095W, strain BCK1, hits give low values 1.01 and 0.948 | locus YJL115W, strain asf1, hits give low values 1 | locus YJL129C, strain trk1, hits give low values 0.983 | locus YJL134W, strain LCB3, hits give low values 1.01 | locus YJL154C, strain vps35, hits give low values 0.993 | locus YJL164C, strain tpk1, hits give low values 1.01 | locus YJL166W, strain qcr8, hits give low values 0.987 | locus YJL168C, strain set2, hits give low values 1.02 | locus YJL187C, strain SWE1 (second series), hits give low values 1.02 | locus YJL187C, strain SWE1, hits give low values 1 | locus YJR066W, strain TOR1, hits give low values 0.912 | locus YJR075W, strain HOC1, hits give low values 1.02 | locus YKL009W, strain mrt4, hits give low values 0.989 | locus YKL068W, hits give low values 1 | locus YKL085W, strain MDH1 (second series), hits give low values 1 | locus YKL085W, strain MDH1, hits give low values 1 | locus YKL160W, strain elf1, hits give low values 1.02 | locus YKR001C, strain vps1, hits give low values 1.01 | locus YKR026C, strain gcn3, hits give low values 1 | locus YKR091W, strain srl3, hits give low values 0.996 | locus YLL001W, strain dnm1, hits give low values 1.01 | locus YLL026W, hits give low values 1 | locus YLL041C, strain sdh2, hits give low values 0.987 | locus YLR027C, strain aat2, hits give low values 1.01 | locus YLR039C, strain RIC1, hits give low values 0.683 | locus YLR058C, strain SHM2, hits give low values 1 | locus YLR102C, strain apc9, hits give low values 1.03 | locus YLR113W, strain HOG1, hits give low values 1 | locus YLR221C, strain rsa3, hits give low values 0.978 | locus YLR258W, strain gsy2, hits give low values 0.988 | locus YLR268W, strain sec22, hits give low values 0.995 | locus YLR320W, strain mms22, hits give low values 0.979 | locus YLR330W, strain CHS5, hits give low values 1.02 | locus YLR342W, strain FKS1 (second series), hits give low values 0.981 | locus YLR342W, strain FKS1, hits give low values 0.977 | locus YLR357W, strain rsc2, hits give low values 1.01 | locus YLR370C, strain arc18, hits give low values 0.971 | locus YLR371W, strain rom2, hits give low values 1.01 | locus YLR384C, strain iki3, hits give low values 1.01 | locus YLR418C, strain cdc73, hits give low values 1.01 | locus YML016C, strain PPZ1, hits give low values 1 | locus YML032C, strain rad52, hits give low values 1.01 | locus YML120C, strain ndi1, hits give low values 0.992 | locus YML124C, strain tub3, hits give low values 1.01 | locus YMR058W, strain fet3, hits give low values 1.01 | locus YMR078C, strain ctf18, hits give low values 1.02 | locus YMR125W, strain sto1, hits give low values 0.991 | locus YMR129W, hits give low values 0.999 | locus YMR205C, strain PFK2, hits give low values 1.01 | locus YMR223W, strain ubp8, hits give low values 1.02 | locus YMR231W, strain pep5, hits give low values 0.945 | locus YMR307W, strain GAS1, hits give low values 0.925 | locus YNL067W, strain RPL9B, hits give low values 1.03 | locus YNL071W, strain lat1, hits give low values 0.994 | locus YNL183C, strain NPR1, hits give low values 0.928 | locus YNL209W, strain ssb2, hits give low values 0.995 | locus YNL233W, strain BNI4, hits give low values 1.03 | locus YNL248C, strain rpa49, hits give low values 0.975 | locus YNL250W, strain rad50, hits give low values 1.05 | locus YNL271C, strain bni1, hits give low values 1.02 | locus YNL298W, strain CLA4, hits give low values 1.02 | locus YNL307C, strain MCK1, hits give low values 1.03 | locus YNL322C, strain KRE1 (second series), hits give low values 0.984 | locus YNL322C, strain KRE1, hits give low values 1.02 | locus YNR049C, strain mso1, hits give low values 0.999 | locus YNR052C, strain pop2, hits give low values 1.03 | locus YOL012C, strain htz1 0.597 | locus YOL147C, strain pex11, hits give low values 1.02 | locus YOR001W, strain rrp6, hits give low values 0.941 | locus YOR061W, strain CKA2, hits give low values 1 | locus YOR069W, strain VPS5, hits give low values 1.01 | locus YOR070C, strain gyp1, hits give low values 0.994 | locus YOR080W, strain dia2, hits give low values 0.985 | locus YOR083W, strain WHI5, hits give low values 1.03 | locus YOR106W, strain vam3, hits give low values 1.02 | locus YOR136W, strain idh2, hits give low values 0.999 | locus YOR144C, strain elg1, hits give low values 1.02 | locus YOR184W, strain ser1, hits give low values 0.996 | locus YOR231W, strain MKK1, hits give low values 0.978 | locus YOR265W, strain rbl2, hits give low values 0.994 | locus YOR270C, strain vph1, hits give low values 0.779 | locus YOR290C, strain snf2, hits give low values 1 | locus YOR316C, strain cot1, hits give low values 1.02 | locus YPL051W, strain arl3, hits give low values 1.01 | locus YPL078C, strain atp4, hits give low values 1.01 | locus YPL106C, strain sse1, hits give low values 1.02 | locus YPL240C, strain hsp82, hits give low values 0.989 | locus YPL241C, strain CIN2, hits give low values 1.01 | locus YPL256C, strain CLN2, hits give low values 0.965 | locus YPR119W, strain clb2, hits give low values 1.01 | locus YPR141C, strain kar3, hits give low values 1.03 | locus YPR163C, strain tif3, hits give low values 1.02 | locus YPR167C, strain met16, hits give low values 1.02 | strain wtn01, hits give low values 1
active: locus YDR137W, strain rgp1, hits give low values 0.726 | locus YLR262C, strain YPT6 (second series), hits give low values 0.711 | locus YLR262C, strain YPT6, hits give low values 0.602

Reference: PubChem BioAssay AID1159580 (chemical genetic matrix, 2015)
